# Assay results published in PubChem BioAssay (Tox21).
# Inconclusive results are not listed. A number with no mark means an inactive call. Calls of active or inactive are those of the source. Calls come from the whole dose curve.
# Experiment: qHTS assay to identify small molecule agonists or antagonists of the thyroid stimulating hormone receptor (TSHR) signaling pathway - wild type cell line counter screen (AID 1259384)
# Settings: HEK293 wild type, cAMP HTRF counter-screen, hits give high values; series mostly up to 92.4 µM; cAMP activity change: at the top concentration
# Description: U.S. Tox21 Program National Center for Advancing Translational Sciences [NCATS] NIH Chemical Genomics Center [NCGC] U.S. Environmental Protection Agency [EPA] National Institutes of Environmental Health Sciences [NIEHS] National Toxicology Program [NTP] U.S. Food and Drug Administration [FDA] Tox21 Assay Overview: TSHR is the receptor for thyrotropin (thyroid stimulating hormone or TSH), a member of the glycoprotein hormone family. TSH is released by the anterior pituitary gland and is the main regulator of thyroid gland growth and development. Upon binding circulating thyrotropin, a G-protein signal cascade activates adenylyl cyclase and […] cAMP concentration is increased. cAMP is a key second messenger involved extensively in cellular signal transduction pathways associated with the majority of G-protein coupled receptors (GPCRs). The activation of these GPCRs by neurotransmitters, lipids, nucleotides, peptides and hormones results in the activation or the inhibition of plasma membrane-bound adenylate cyclase through heterotrimeric G-proteins. A cell-based TSHR-Hek293 assay can be used to identify TSHR agonists. To eliminate the false positive compounds identified from screening a cell-based TSHR-Hek293 cell line, cAMP assay in a wild type Hek293 cells was used as a counter screening.
# Tox21 Assay Protocol Summary: Hek293 cells (wild type) were dispensed at 800 cells/4 uL/well in 1536-well white plates using a Multidrop dispenser. After the assay plates were incubated at a 37 C/5% CO2 incubator for 18 hrs, 23 nL of compounds dissolved in DMSO, positive controls or DMSO only was transferred to the assay plate by a pin tool, followed by 1 ul medium containing Ro20-1724. After 30 min of incubation at room temperature, 2.5 ul/well of cAMP-d2 and 2.5 ul/well of anti-cAMP-cryptate were added respectively into the assay plates using a Flying Reagent Dispenser. The plates were incubated at room temperature for 1 hr. The fluorescence intensity in the plates was measured using an Envision plate reader. Each test compound was measured at 15 concentrations and in triplicates.
# % is set by controls: 0 for no effect and ±100 for the full control effect.
Compound,outcome,cAMP activity change
Cc1cc(O)ccc1Cl,inactive,
CC[N+](=O)[O-],inactive,
Cc1ccc(N)cc1,inactive,
N#Cc1cccc(C#N)c1,inactive,
ClCCOCCCl,inactive,
O=C(O)CCCc1ccc(N(CCCl)CCCl)cc1,inactive,
CN(C)C(=O)Nc1cccc(C(F)(F)F)c1,inactive,
O=C/C=C/c1ccccc1,inactive,
Cc1ccc(O)c(C)c1,inactive,
OCc1ccco1,inactive,
c1ccc2c(c1)CCCC2,inactive,
Cc1ccccc1N,inactive,
CSc1nnc(C(C)(C)C)c(=O)n1N,inactive,
O=[N+]([O-])c1cc([As](=O)(O)O)ccc1O,inactive,
Cl[C@H]1OCCO[C@@H]1Cl,inactive,
C=C(C)C(=O)OCC(CC)CCCC (stereo not given),inactive,
COC(C)(C)CCCC(C)C/C=C/C(C)=C/C(=O)OC(C)C (stereo not given),inactive,
COc1nc(NC(C)C)nc(NC(C)C)n1,inactive,
Oc1c(Br)cc(Br)cc1Br,inactive,
Oc1ccc(Cl)cc1,inactive,

Compound,outcome,cAMP activity change
CCNc1nc(Cl)nc(NC(C)C)n1,inactive,
CC(C)CCCCCCOC(=O)c1ccccc1C(=O)OCCCCCCC(C)C,inactive,
CNC(=O)O/N=C/C(C)(C)SC,inactive,
CC(C)(C)C(=O)CCl,inactive,
Nc1ccc(N)cc1,,-0.436% [at 42.5 µM]
Nc1nc(N)nc(NC2CC2)n1,inactive,
Cc1cccc(N)c1C,inactive,
Nc1ncc([N+](=O)[O-])s1,inactive,
[N-]=[N+]=CC(=O)OC[C@H](N)C(=O)O,inactive,
CCOc1ccc(N)cc1,inactive,
FC(F)(F)c1ccc(Cl)cc1,inactive,
C=CC#N,inactive,
C=CC(=O)OCC(CC)CCCC (stereo not given),inactive,
OCC(O)CCl (stereo not given),inactive,
COP(=S)(OC)SCN1C(=O)c2ccccc2C1=O,inactive,
CN(C)C(=O)Cl,inactive,
Clc1cnc(Oc2ccc(Oc3ncc(Cl)cc3Cl)cc2)c(Cl)c1,,1.44% [at 42.5 µM]
Nc1cccc(Cl)c1,inactive,
OC[C@@H](O)[C@H]1O[C@@H]2O[C@H](C(Cl)(Cl)Cl)O[C@@H]2[C@H]1O,inactive,
O=[N+]([O-])c1ccc(Cl)c(Cl)c1,inactive,
